Here are results for 37 compounds from PubChem BioAssay (NCI).

About 83,000 compounds went through this panel and 20% of them were active in at least one assay; those are over-represented in the sample as a whole.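 For each line, cells grew in 96-well plates with the test compound present at a single concentration for 48 hours.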 Activity calls are given as the source filed them. The calls were made as follows: active = growth percent below 10; inactive = the rest.

The assay has as its system MDA-MB-468 breast. Nature of the assay: NCI-60 one-dose screen, 48 h (100 = growth as untreated, 0 = no growth, -100 = all killed). Particulars: 10 µM unless noted.
For `Cc1cc(C(C)(C)c2cc(C)c(O)c(CN(C)C)c2)cc(CN(C)C)c1O`, the growth was 67.7% (inactive).

For the compound `C=CN(C(=O)N1CCN(c2cc3c(cc2F)c(=O)c(C(=O)O)cn3C2CC2)CC1)c1nc(-c2ccc(C)cc2)cs1`, the growth is 44.4% (inactive). In the case of `COc1ccc(/C=C(/C)c2ccc3ccc(OC)cc3[o+]2)c(O)c1`, the growth is 67.7% (inactive). With `COc1ccc(C2=NC(=O)NC2c2ccc(OC)cc2)cc1` (configuration not stated), the growth is 43.9% (inactive). Consider `CCc1cc(OC(=O)N2CCN(CCC(C)(COC(C)(C)C)COC(C)(C)C)CC2)ccc1Nc1cc(-c2ccc(-n3cccn3)cc2)[nH]n1`, for which the growth is 82.4% (inactive). To `CC(=O)[C@@H]1CC[C@]2(C(=O)O)CC[C@]3(C)[C@H](CC[C@@H]4[C@@]5(C)Cc6c([nH]c7ccccc67)C(C)(C)[C@@H]5CC[C@]43C)[C@@H]12` belongs 82% (inactive).

As for `O=CN1N=C(c2ccc3c(c2)OCO3)CC1c1cccc(Nc2ccnc3cc(C(F)(F)F)ccc23)c1` (configuration not stated), the growth is 47.1% (inactive).

Turning to `Nc1ncnc2c1ncn2C1OC(CO)C2OC21` (configuration not stated), the growth is 93.5% (inactive). For the compound `Oc1ccccc1O`, the growth is 91.1% (inactive). To `O=C1/C(=C/c2ccc(Cl)cc2)CN(Cc2cn(CCCNc3ccnc4cc(Cl)ccc34)nn2)C/C1=C\c1ccc(Cl)cc1` belongs -69.8% (active). To `Cn1ccnc1C(=O)/C=C/c1ccc(CNC(=O)c2ccc(Cl)cc2)cc1` belongs -14.5% (active).

Take `O=C(N=Nc1c(O)[nH]c2ccc(Br)cc12)c1cc(-c2ccccc2)on1`: the growth was 109% (inactive). As for `Cc1cccc(C)c1NC(=O)CSC(=S)N1CCCCC1`, the growth was 110% (inactive).

Turning to `COc1ccc(-c2ccc3c4c(cccc24)C(=O)N(N2C(=O)c4cccc5cccc(c45)C2=O)C3=O)cc1`, the growth was 96.5% (inactive).

With `CCCCCCCCCc1cc(CN2CCCCC2)c(O)c(CN2CCCCC2)c1`, the growth is 40.4% (inactive). As to `CCNc1nc(-c2ccc(Cl)c(OC)c2)c(-c2ccnc(NCCNS(=O)(=O)c3ccc(Cl)cc3)n2)s1`, the growth was -8.24% (active). Regarding `Cc1ccc(CC#N)cc1C`, the growth is 104% (inactive). The figure for `Oc1c(I)cc(I)cc1CNCc1ccccn1` is 29.3% (inactive); for `Cc1nc(-c2cc3ccccc3oc2=O)ccc1C(=O)/C=C/c1ccc(Cl)c(Cl)c1` it is 110% (inactive); for `O=C1Nc2ccc(Cl)cc2/C1=C\c1c(-c2ccc(Cl)cc2)nc2sc(C3CC3)nn12` it is 66.4% (inactive).

Regarding `Clc1ccc2c(Nc3ccc4oc(NCCN5CCCC5)nc4c3)ccnc2c1`, the growth is 70.6% (inactive). As to `COc1ccc(-c2cc(C(=O)N=Nc3c(O)[nH]c4ccccc34)no2)cc1`, the growth is 106% (inactive). For `CCCCC[C@H]1C/C=C2/C(=O)C(Cl)=C[C@@H]2C/C=C\CCCC(=O)O1`, the growth is -26.7% (active). In the case of `O=C(O)CC(Cl)C(Cl)CC(=O)O` (configuration not stated), the growth was 114% (inactive). Regarding `C=C1c2c(C)nn(-c3ccc(C#CCOC4OC(CO)C(O)C(O)C4O)cc3)c2N(C)C23C[C@H]1C1(C)c4c(C)nn(-c5ccc(C#CCOC6OC(CO)C(O)C(O)C6O)cc5)c4N(C)C(C)(C[C@H]12)C3` (some centres not stated), the growth was -16.4% (active). The figure for `FC(F)(F)c1cn(CC2CNC2)c2ncnc(Cl)c12` is 111% (inactive). The figure for `Clc1cc(Br)ccc1-c1ccc(CNCC2CCNCC2)o1` is 21.2% (inactive); for `O=C(O/C(=C/c1ccccc1)C(F)(F)F)c1ccccc1` it is 109% (inactive). The figure for `C/C(=C(\c1ccc(OCCN2CCCCCC2)cc1)c1ccc(OC(=O)Cc2ccccc2)cc1)c1ccc(Cl)cc1` is -4.03% (active); for `ClC(Cl)c1nc(-c2ccccc2)nc2cc(-c3ccccc3)nn12` it is 33.8% (inactive); for `C=C1CC[C@@H]2[C@](C)(COC(C)=O)[C@H](OC(C)=O)CC[C@@]2(C)[C@@H]1CC(Nc1ccc(S(=O)(=O)Nc2ccc(Cl)nn2)cc1)C1=CCOC1=O` (some centres not stated) it is -32.3% (active). In the case of `CCCCCCCCCCn1cc[n+](C)c1`, the growth is -42.1% (active).

In the case of `COc1cc(-c2nc3ccc(C)cc3[nH]2)ccc1OCC(=O)N=Nc1c(O)[nH]c2ccccc12`, the growth is -85.9% (active). To `CC(O)c1cnc(/C=C2\SC(=S)N(Cc3ccccc3)C2=O)s1` (configuration not stated) belongs 13.8% (inactive). The figure for `COc1cccc(-c2nc3sccn3c2-c2ccnc(NCCNS(=O)(=O)c3ccc(C(F)(F)F)cc3)c2)c1` is 41.7% (inactive); for `CC(C)c1ccc(-n2c(=S)[nH]c3sc4c(c3c2=O)CCC(=O)C4)cc1` it is 58.6% (inactive). To `O=C(Nc1ccccc1OC(=O)c1ccccc1)c1ccccc1` belongs 59% (inactive).
